97 molecules from PubChem BioAssay AID1376 (SRMLSC, 2008) can be followed below.

Several values for one entry are separate records, joined by “and”; a condition that tells them apart may be missing. Equal entries are not always repeated. The campaign covered roughly 220,000 compounds. About 530 (0.24%) were called active. Rule as the data show it: active = inhibition above about 13%; inconclusive = no clear call, values can overlap the other calls; inactive = below that. Only a selection was taken, and actives are over-represented in it overall. Potency and affinity values are given separately. A structure can be active in one record and inactive in another.

Sequence of Bifunctional protein GlmU (Mycobacterium tuberculosis (strain ATCC 25618 / H37Rv)) (P9WMN3 whole entry, looked up): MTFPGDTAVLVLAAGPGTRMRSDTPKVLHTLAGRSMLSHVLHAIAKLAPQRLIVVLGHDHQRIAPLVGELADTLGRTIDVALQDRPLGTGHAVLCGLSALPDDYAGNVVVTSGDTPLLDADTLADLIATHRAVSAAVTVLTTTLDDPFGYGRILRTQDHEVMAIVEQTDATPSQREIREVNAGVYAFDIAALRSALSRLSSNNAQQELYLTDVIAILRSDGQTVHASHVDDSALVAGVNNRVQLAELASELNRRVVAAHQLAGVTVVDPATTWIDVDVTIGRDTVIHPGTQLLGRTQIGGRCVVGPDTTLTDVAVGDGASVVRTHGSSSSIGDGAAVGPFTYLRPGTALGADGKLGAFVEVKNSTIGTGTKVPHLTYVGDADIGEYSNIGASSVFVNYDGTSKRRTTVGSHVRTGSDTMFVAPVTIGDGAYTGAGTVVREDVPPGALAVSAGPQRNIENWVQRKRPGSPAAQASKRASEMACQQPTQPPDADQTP

This assay concerns the target Bifunctional protein GlmU (Mycobacterium tuberculosis (strain ATCC 25618 / H37Rv)) (UniProt P9WMN3). Description: inhibition of mycobacterial GlmU enzyme – biochemical, glucosamine-1-phosphate acetyltransferase (AID 1376).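 Also: 0% = complete reaction with vehicle and 100% = reaction without substrate.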 As to conditions: M. tuberculosis GlmU acetyltransferase enzyme assay; stronger effect = higher value;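 tested at 30 µM in the primary screen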.
For the molecule `CCc1cc2c(SCC(=O)c3ccccc3)ncnc2s1`, the inhibition (commonly the change of the read-out against control, counted positive when it falls) was -3.16% (inactive).
The value for `O=C(O)COc1ccc(NC(=O)c2cccs2)cc1` was -5.47% (inactive); that for `C=CCOc1c2ccc(C(=O)NCc3ccc(C)cc3)cc2nn1C` was 1.15% (inactive).
The value for `CCOC(=O)CNC(=O)CSc1nc2sc(C)c(C)c2c(=O)n1C` was 15% (active).
Regarding `Cc1ccc(C)c2[nH]c(=O)c(CN(Cc3ccc4c(c3)OCO4)Cc3nnnn3Cc3ccco3)cc12`, the inhibition is 2.41% (inactive).
For `O=c1c(C(c2c(O)nc3n(c2=O)CCS3)c2cccc3ccccc23)c(O)nc2n1CCS2`, the inhibition is 15.3% (active).
With `O=C(O)c1cc(N=Nc2c(O)ccc3ccccc23)cc(C(=O)O)c1`, the inhibition was 25.6% (active).
With `CCc1ccc(Nc2nc3ccccc3c(=O)s2)cc1`, the inhibition is -0.12% (inactive).
As to `CC1CCc2c(sc3ncnc(NS(=O)(=O)c4cccs4)c23)C1` (configuration not stated), the inhibition is 0.41% (inactive).
The value for `NC(=O)c1c(NC(NC(=O)c2ccco2)C(=O)c2ccc(Cl)cc2)sc2c1CCCC2` (configuration not stated) was 2% (inactive).
The value for `Cc1ccc(N2C(=O)NC(=O)/C(=C\c3ccoc3)C2=O)cc1` was 0.76% (inactive); that for `COC(=O)c1ccc(NC(=O)CCS(=O)(=O)c2ccc(Br)cc2)cc1` was 3.55% (inactive).
`CC1CCC(NC(=O)c2ccc(/C=C3\Oc4ccccc4N(C)C3=O)cc2)CC1` (configuration not stated): the inhibition is -2.49% (inactive).
The value for `Cc1cccc(CN2C(=O)c3ccccc3Sc3ccc(C(=O)O)cc32)c1` was 14.3% (active).
The value for `Cc1ccc(NC(=O)Cn2nnc3ccccc32)cc1` was -1.28% (inactive); that for `CC1Oc2cc3c(-c4c(O)cc(O)c5c(O)c6c(cc45)OC(C)C(C)C6=O)c(O)cc(O)c3c(O)c2C(=O)C1C` (configuration not stated) was 16.3% (active) and 8.27% (inactive); that for `COc1ccc(CN2C(=O)NC(=O)/C(=C\c3ccco3)C2=O)cc1` was 8.39% (inactive).
The value for `Cn1c(=O)[nH]c(=O)c2c1nc(SCCO)n2CC(O)COc1ccccc1` (configuration not stated) was 0.72% (inactive).
With `COc1ccc(Nc2cccc(Cl)c2)c(C(=O)O)c1`, the inhibition was 13.1% (active).
The value for `O=C(Nc1ccccc1N1CCOCC1)c1ccc(Cl)c(S(=O)(=O)NCc2ccco2)c1` was 0.84% (inactive).
The value for `CC1CC(C)(C)NC(=S)N1CCCC(=O)NCc1ccccc1` (configuration not stated) was -0.79% (inactive); that for `COc1ccc(Br)cc1S(=O)(=O)N1CCCC1` was 14.1% (active).
For the molecule `COC(=O)CCN(C(=O)c1cc([N+](=O)[O-])cc([N+](=O)[O-])c1)c1ccccn1`, the inhibition is 9.11% (inactive).
Consider `CC1=C(C(=O)OCc2ccccc2)C(c2ccsc2)NC(=O)N1C` (configuration not stated), for which the inhibition was 0.99% (inactive).
`O=C(Nc1cccc2ccccc12)C1CCN(C(=O)Cc2ccccc2)CC1`: the inhibition is 0.74% (inactive).
For `COc1ccc(CNC(=O)c2cnn3c(C(F)F)cc(C)nc23)cc1`, the inhibition is 14.5% (active).
As to `O=c1c(C(c2ccc(Cl)cc2)c2c(O)nc3n(c2=O)CCS3)c(O)nc2n1CCS2`, the inhibition is 9.88% (inactive).
The value for `COc1ccc(C(=O)Cc2ccc(OC)c(OC)c2)c(OC)c1` was 14.1% (active); that for `COc1ccc(N/C=C2/Sc3ccccc3NC2=O)cc1` was 0.09% (inactive); that for `COc1ccc(N=C2NC(=O)/C(=C\C=C\c3ccco3)S2)cc1` was 8.93% (inactive).
Regarding `O=c1/c(=C\c2ccc(O)cc2)sc2n1C(c1ccccc1)C(c1ccccc1)=NN=2` (configuration not stated), the inhibition is 15.3% (active).
The value for `Cc1cc(C(=O)CN2C(=O)C(=O)N(C3CCCC3)C2=O)c(C)n1-c1ccc(F)cc1` was 7.31% (inactive); that for `CCOc1cc(/C=N/N=C2/NC(=O)C(CC(=O)O)S2)ccc1OCc1ccc(Cl)cc1` (configuration not stated) was 0.64% (inactive); that for `S=c1[nH]nc(-c2ccccc2)n1/N=C/C=C/c1ccco1` was 6.1% (inactive).
The value for `COc1cccc(/C=N\n2c(C)nnc2C)c1OC` was 8.8% (inactive).
The value for `Cc1cc(C)n(CCc2nc(-c3ccc(C(C)(C)C)cc3)cs2)n1` was -7.47% (inactive).
Consider `CN(C)c1ccc(/C=C/c2ccc3c4ccccc4ccc3[n+]2-c2ccccc2)cc1`, for which the inhibition was 41% (active).
The value for `COc1ccc(N(CC2CO2)S(=O)(=O)c2ccccc2)cc1` (configuration not stated) was 3.63% (inactive); that for `CN(CC(=O)Nc1ccc2c(c1)OCO2)S(=O)(=O)c1ccc2c(c1)CCC(=O)N2` was 2.93% (inactive).
The value for `O=C1CCCC(O)=C1N=Nc1ccc(Cl)c(Cl)c1` was 0.41% (inactive).
The value for `Cc1ccc(OCC(=O)N/N=C\c2ccc(C)o2)c(C)c1` was 1.64% (inactive); that for `CCNc1oc(-c2ccc(OC)cc2)nc1S(=O)(=O)c1ccc(Br)cc1` was -0.98% (inactive); that for `CC(C)CNC(=O)C1Nc2ccccc2C2C=CCC12` (configuration not stated) was 0.47% (inactive).
As for `Cc1cc(C)n(-c2nc(C)nc(N)n2)n1`, the inhibition was -5.19% (inactive).
The value for `O=S(=O)(Nc1ccc2c(c1)oc1ccccc12)N1CCCC1` was 5.63% (inactive); that for `CCOC(=O)c1c(C)[nH]c(C(=O)CSc2nc3ccccc3o2)c1C` was -3.5% (inactive).
The value for `CN(CC(=O)NCCc1ccc(Cl)cc1)S(=O)(=O)c1ccc2c(c1)c(=O)n(C)c(=O)n2C` was -0.75% (inactive).
In the case of `Cc1ccc(-c2csc3ncnc(OCC(=O)NC(=O)NCc4ccco4)c23)cc1`, the inhibition was 2.74% (inactive).
Take `COc1cc(/C=C2/C(=N)N3C=CSC3=NC2=O)ccc1OCCCOc1ccccc1C`: the inhibition was -3.86% (inactive).
In the case of `Nc1cc(C(=O)O)c(N)c2c1C(=O)c1ccccc1C2=O`, the inhibition was 12.9% (active).
The value for `O=C(NC1CCCCC1)Oc1cc2oc(=O)sc2cc1Br` was -0.42% (inactive); that for `O=C(O)C1CCCCC1C(=O)Nc1ccccc1Cl` (configuration not stated) was -0.88% (inactive); that for `CC(C)Oc1ccc(C(=O)N2CCCC2C(=O)O)cc1` (configuration not stated) was 1.48% (inactive).
The value for `Cc1c(C(=O)O)cccc1-c1ccc(/C=C2/NC(=O)N(c3ccccc3)C2=O)o1` was -0.48% (inactive); that for `CC(=O)c1cccc(NC(=O)N2CCC(c3nnc(SCC(N)=O)n3C)CC2)c1` was 12.8% (active); that for `CCCCOc1ccc(NC2=NC3(CCCCC3)N=C(N)N2)cc1` was -13.7% (inactive).
The value for `COc1cccc(C(=O)CSc2nnc(-c3cccs3)o2)c1` was 4.7% (inactive); that for `CC1(C)CC(=O)C2=C(C1)NC(=O)C21C(C(=O)OC(C)(C)C)=C(N)Oc2ccc(Br)cc21` (configuration not stated) was 4.2% (inactive); that for `C/C=C(\C)CN1CCN(c2cc(C)ccc2C)CC1` was -5.99% (inactive).
As to `CN(CCC1CCOCC1)Cc1nc(Cc2ccccc2F)no1`, the inhibition is 3.72% (inactive).
With `CC(=O)Nc1cccc(NC(=O)c2ccc([N+](=O)[O-])cc2Cl)c1`, the inhibition was -7.61% (inactive).
The value for `Cc1ccc(-c2nnc(CSc3nnc(COc4ccccc4)n3-c3ccc(C)cc3)o2)cc1` was 2.51% (inactive); that for `COC(=O)CC1C(=O)NCCN1C(=O)CSc1nnnn1-c1ccc(OC)cc1` (configuration not stated) was -2.52% (inactive).
For `CCCCCC(=O)c1c(C)[nH]c(C(=O)OCC)c1C`, the inhibition is 2.82% (inactive).
`O=C(COC(=O)c1c[nH]c(=O)[nH]c1=O)Nc1ccccc1`: the inhibition was -4.87% (inactive).
`COc1ccc(C(c2c(O)nc[nH]c2=O)c2c(O)nc[nH]c2=O)cc1`: the inhibition was 0.27% (inactive).
Take `Nc1nc(=S)c2ncn(C3CCCC3)c2[nH]1`: the inhibition was 7.24% (inactive).
As for `Cc1ccc(N(CC(=O)NCCSCc2ccco2)S(=O)(=O)c2ccc(C)cc2)cc1`, the inhibition is -1.27% (inactive).
The value for `COc1ccc(OC)c(NC(=O)c2ccccc2NC(=O)c2ccco2)c1` was 4.28% (inactive).
In the case of `CCOc1ccc(Cc2n[nH]c(=S)n2N)cc1`, the inhibition is 1.55% (inactive).
`COc1ccccc1OCc1ccc(C(=O)NCC2CCCO2)o1` (configuration not stated): the inhibition was 1.7% (inactive).
As for `COc1cc(/C=N/NC(=O)c2ccc(F)cc2)ccc1OC(=O)c1ccco1`, the inhibition was 1.03% (inactive).
With `O=C1CN=C(c2ccc(Br)cc2)c2oc3ccccc3c2N1`, the inhibition is 14.2% (active).
Consider `O=C(CN(Cc1ccccc1)C(=O)c1cc2c(s1)CCC2)NCc1cccs1`, for which the inhibition is 14.9% (active).
The value for `Cc1ccc(CCNC(=O)CN(C)S(=O)(=O)c2ccc3c(c2)c(=O)n(C)c(=O)n3C)cc1` was 2.34% (inactive); that for `O=C(CSc1nnc(-c2ccc(OC(F)F)cc2)o1)NCc1cccs1` was -1.34% (inactive).
The value for `CCCNCc1cc(Br)ccc1OCC(=O)NCCc1ccccc1` was 0.38% (inactive); that for `Cc1cccc(-n2ncc3c(N(CCO)CCO)ncnc32)c1` was 2.36% (inactive); that for `CCCNC(=O)c1nnsc1S(=O)(=O)c1ccc(Cl)cc1` was 10.7% (inactive).
Regarding `Cc1ccc(N2C(=O)NC(=O)/C(=C\c3ccc([N+](=O)[O-])o3)C2=O)cc1`, the inhibition is 12.4% (inactive).
The value for `O=C(O)CCCCC1SCC2NC(=O)NC21` (configuration not stated) was -2% (inactive); that for `CSC1=NSC2=NC(=O)/C(=C/c3coc4ccccc4c3=O)C(=N)N12` was 8.95% (inactive); that for `CC(=O)CSc1ccc(-c2nc3cc(C)c(C)cc3[nH]2)cn1` was 8.32% (inactive).
As for `Cc1csc(N/N=C/c2ccc(O)c([N+](=O)[O-])c2)n1`, the inhibition is 13.8% (active).
`O=c1cc(O)c2c(=O)n(-c3ccccc3)c3ccccc3c2o1`: the inhibition was 0.8% (inactive).
`CCOC(=O)C1(C)C=C(Nc2ccc(NC(C)=O)cc2)C(=O)N1c1ccc(NC(C)=O)cc1` (configuration not stated): the inhibition was 14.8% (active).
For `O=c1/c(=C/c2ccc(O)c([N+](=O)[O-])c2)sc2nc3ccccc3n12`, the inhibition was 8.42% (inactive).
`O=C(Cc1ccc([N+](=O)[O-])cc1)NCc1ccc2c(c1)OCO2`: the inhibition is -3.22% (inactive).
`Cc1ccc(-c2cc(O)cc3sc(=O)oc23)cc1C`: the inhibition is -5.89% (inactive).
Consider `COC(=O)CN(c1nc(C)c(Br)c(OC)n1)S(=O)(=O)c1ccc(C)cc1`, for which the inhibition is 1.24% (inactive).
The value for `C#Cc1ccc([C@H]2C=C(C(=O)NC3CC3)O[C@@H](OCC)[C@@H]2CCCO)cc1` was 3.19% (inactive); that for `CCOc1ccc(N=Nc2c(=O)[nH]n3c(=O)cc(C)[nH]c23)cc1` was 17.1% (active).
The value for `CCOc1ccccc1-c1c2cc(O)c(=O)cc-2oc2cc(O)c(O)cc12` was -3.1% (inactive); that for `CNC(=S)Nc1ccc(Nc2ccccc2)cc1` was 1.36% (inactive).
On to `CN(c1ccccc1)c1nc(N)c([N+](=O)[O-])c(NCc2ccccc2)n1`, for which the inhibition is -0.66% (inactive).
Turning to `O=C(c1ccccc1)N1CCN(c2ccc([N+](=O)[O-])c(NCc3cccnc3)c2)CC1`, the inhibition is -14.7% (inactive).
The value for `O=C1c2ccccc2CC1(Cc1ccccc1)Cc1ccccc1` was -4.43% (inactive).
